We go through eight compounds from PubChem BioAssay.

The nature of experiment [1]: growth inhibition of DIPG glioma cells, dose response, cell-based, SU-DIPG-XVII, MIPE5.0, CellTiter-Glo, qHTS (AID 1347060).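 As to AC50: cells exposed to compound for 48 hours before viability readout.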 As to conditions: SU-DIPG-XVII viability, CellTiter-Glo ATP luminescence.
A short description of experiment [2]: growth inhibition of DIPG glioma cells, dose response, cell-based, SU-DIPG-XIII, MIPE4.0, CellTiter-Glo, qHTS (AID 1347061; cut-off not given, nearly all actives have AC50 up to about 37 µM;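 also: cells exposed to compound for 48 hours before readout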). As to conditions: SU-DIPG-XIII viability, CellTiter-Glo ATP luminescence. In general terms: ATP-based viability assays read luminescence as a measure of living cells.
Experiment [3] is described as follows: growth inhibition of DIPG glioma cells, dose response, cell-based, JHH-DIPG-1, MIPE4.0, CellTiter-Glo, qHTS (AID 1347062; cut-off not given, nearly all actives have AC50 up to about 27 µM;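 as to AC50: cells exposed to compound for two days before readout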). As to conditions: JHH-DIPG-1 viability, CellTiter-Glo ATP luminescence.
Experiment [4] can be described thus: growth inhibition of DIPG glioma cells, dose response, cell-based, SU-DIPG-XIII, MIPE5.0, CellTiter-Glo, qHTS (AID 1347064; cut-off not given, nearly all actives have AC50 up to about 23 µM;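 as to AC50: cells exposed to compound for 48 hours before the viability read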). The settings on record: SU-DIPG-XIII viability, CellTiter-Glo ATP luminescence.
A short description of experiment [5]: viability loss in pontine glioma line – cell-based, SU-DIPG-XXV, MIPE5.0, CellTiter-Glo, qHTS, dose response (AID 1347065).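 Also: cells exposed to compound for 48 hours before ATP readout.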 As to conditions: CellTiter-Glo ATP luminescence.
Experiment [6] is described as follows: SU-DIPG-VI glioma cell viability, MIPE4.0 library, CellTiter-Glo luminescence, qHTS (AID 1347066; cut-off not given, nearly all actives have AC50 up to about 30 µM;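 also: cells exposed to compound for 48 hours before readout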). As to conditions: CellTiter-Glo ATP luminescence.
Experiment [7] can be described thus: JHH-DIPG-1 glioma cell viability, MIPE5.0 library, CellTiter-Glo luminescence, qHTS (AID 1347067).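 Also: cells exposed to compound for 48 hours before readout.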 As to conditions: JHH-DIPG-1 glioma viability, CellTiter-Glo ATP luminescence.
The nature of experiment [8]: SU-DIPG-XXV glioma cell viability, MIPE5.0 library, qHTS (AID 1347068; cut-off not given, nearly all actives have IC50 up to about 30 µM;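 as to IC50: cells exposed to compound for 48 hours before viability readout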).
Experiment [9] can be described thus: growth inhibition of DIPG glioma cells, dose response, cell-based, SU-DIPG-IV, MIPE4.0, CellTiter-Glo, qHTS (AID 1347063; cut-off not given, nearly all actives have AC50 up to about 30 µM;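 also: compound exposure lasted 48 hours before the viability readout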). As to conditions: SU-DIPG-IV viability, CellTiter-Glo ATP luminescence.
The nature of experiment [10]: sensitizers of A549 cells to miR-34 induction, primary screen, imaging, A549 dox-inducible miR-34, nuclei and caspase counts (AID 1347080;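 active = compounds whose cell count with miR-34 switched on is under 0.7 times the count with it off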). As to conditions: A549 miR-34 inducible, Hoechst nuclei count, 48 h.
A short description of experiment [11]: modifiers of HSF1 nuclear foci, imaging, Selleck Cancer Library (AID 1347162; in the data active = plate-normalised HSF1 focus index below about 0.46). The settings on record: human cells, at 10 µM; SSMD: measured here: HSF1 foci SSMD mean; cell count: measured here: cell number; plate-normalised HSF1 focus index: stronger effect = lower value.

SMILES strings stand for the structures. Results filed as inconclusive are left out. Activity calls are given as the source filed them. Unless noted, the limit is not given here; nearly all actives have AC50 up to about 26 µM.

As for `O=C(NC[C@H](O)CO)c1ccncc1Nc1ccc(I)cc1F`, the AC50 (in general, the concentration giving half of the maximal activity seen) in experiment [1] was 0.742 µM (active); in [2], 1.32 µM (active); in experiment [3] it was 1.48 µM (active); in experiment [4], 0.417 µM (active); in experiment [5] it was 0.59 µM (active); in [7], 0.332 µM (active). Moreover, the call in experiment [6] and in [8] was inactive.

As to `CC[C@H](CO)Nc1nc(NCc2ccccc2)c2ncn(C(C)C)c2n1`, the AC50 is 20.9 µM (active) in experiment [1], 16.6 µM (active) in experiment [2], 26.4 µM (active) in experiment [3] and 20.9 µM (active) in experiment [9]. Moreover, the fold change in [10] (stronger effect = lower value, cell number ratio, induced over uninduced) was 0.923 (inactive); in [10] (measured here: relative caspase fold change +Dox/-Dox), 1.07. The cell count in experiment [10] (measured here: total cells with miR-34 induction, stronger effect = lower value) is 983; in experiment [10] (measured here: total cells without miR-34 induction) it was 1060; in [11], 7490. This compound had an SSMD in experiment [11] of 1.82. Further, the plate-normalised HSF1 focus index in experiment [11] is 1.11 (inactive).

For the compound `O=C(Nc1ncc(-c2cc(C(F)F)nn2-c2c(Cl)cccc2Cl)s1)C1CC1`, the half-maximal activity concentration (AC50) is 0.833 µM (active) in experiment [1]; 13.2 µM (active) in experiment [2]; 0.662 µM (active) in [3]; 2.35 µM (active) in [4]; 1.05 µM (active) in [5]; 5.26 µM (active) in experiment [6]. In experiment [7], the AC50 was 1.32 µM (active). The IC50 (as a rule, the concentration that gives 50% inhibition) in [8] was 1.18 µM (active).

Take `CC(C)(N)C(=O)N[C@H](COCc1ccccc1)C(=O)N1CCC2(CC1)CN(S(C)(=O)=O)c1ccccc12`: the result in [1], in experiment [2], in experiment [3], in experiment [4], in [5] and in [6] was inactive. The compound was called inactive in experiment [7] and in experiment [8].

On to `Nc1nc2c(c(=O)[nH]1)N(C=O)[C@H](CNc1ccc(C(=O)N[C@@H](CCC(=O)O)C(=O)O)cc1)CN2`, for which the compound was classed as inactive in experiment [1], in experiment [2], in experiment [3], in experiment [4], in experiment [5] and in experiment [6]. Moreover, the call in experiment [7] and in experiment [8] was inactive.

`NC(=O)c1cccc2cn(-c3ccc([C@@H]4CCCNC4)cc3)nc12`: the AC50 in experiment [1] was 8.33 µM (active). Also, the result in experiment [2], in experiment [3], in [9], in experiment [6] and in [7] was inactive.

As to `O=C(CCCCCCC(=O)Nc1cccnc1)NO`, the AC50 in experiment [1] is 8.33 µM (active); in experiment [2], 9.35 µM (active); in experiment [3], 7.43 µM (active); in [4], 5.9 µM (active); in experiment [5], 7.42 µM (active); in experiment [7], 3.32 µM (active). In addition, the SSMD in experiment [11] was 1.14. The compound also came in with a cell count in experiment [11] of 7080. The plate-normalised HSF1 focus index in [11] was 1.07 (inactive).

On to `C[C@H]1[C@H](C)CC[C@]2(C(=O)O)CC[C@]3(C)C(=CC[C@@H]4[C@@]5(C)C[C@@H](O)[C@H](O)[C@@](C)(CO)[C@@H]5CC[C@]43C)[C@H]12`, for which the call in experiment [1], in [2], in experiment [3], in experiment [4], in experiment [5] and in experiment [6] was inactive. In addition, the result in experiment [8] was inactive.
